# Data as given in PubChem BioAssay AID504445 (The Scripps Research Institute Molecular Screening Center, 2011).
# This is one part of the list. Unmarked numbers belong to inactive results. Activity calls are given as the source filed them.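 The calls were made as follows: active = mean inhibition over triplicate wells above a set limit taken from the primary lipase screen (cut at about 34% in these data); inactive = the rest.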
# Target: Diacylglycerol lipase-beta (Homo sapiens) (UniProt Q8NCG7)
# Assay: DAGLB lipase inhibitors, retest, confirmation, biochemical, fluorescence, HEK293T membranes (AID 504445);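 also: 0% = DAGLB with DMSO and 100% = wells lacking DAGLB enzyme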
# Details: HEK293T DAGLB membrane lysate, EnzChek fluorogenic substrate; at 5.17 µM; active compounds read high
# Sequence of Diacylglycerol lipase-beta (Homo sapiens) (Q8NCG7 whole entry, looked up): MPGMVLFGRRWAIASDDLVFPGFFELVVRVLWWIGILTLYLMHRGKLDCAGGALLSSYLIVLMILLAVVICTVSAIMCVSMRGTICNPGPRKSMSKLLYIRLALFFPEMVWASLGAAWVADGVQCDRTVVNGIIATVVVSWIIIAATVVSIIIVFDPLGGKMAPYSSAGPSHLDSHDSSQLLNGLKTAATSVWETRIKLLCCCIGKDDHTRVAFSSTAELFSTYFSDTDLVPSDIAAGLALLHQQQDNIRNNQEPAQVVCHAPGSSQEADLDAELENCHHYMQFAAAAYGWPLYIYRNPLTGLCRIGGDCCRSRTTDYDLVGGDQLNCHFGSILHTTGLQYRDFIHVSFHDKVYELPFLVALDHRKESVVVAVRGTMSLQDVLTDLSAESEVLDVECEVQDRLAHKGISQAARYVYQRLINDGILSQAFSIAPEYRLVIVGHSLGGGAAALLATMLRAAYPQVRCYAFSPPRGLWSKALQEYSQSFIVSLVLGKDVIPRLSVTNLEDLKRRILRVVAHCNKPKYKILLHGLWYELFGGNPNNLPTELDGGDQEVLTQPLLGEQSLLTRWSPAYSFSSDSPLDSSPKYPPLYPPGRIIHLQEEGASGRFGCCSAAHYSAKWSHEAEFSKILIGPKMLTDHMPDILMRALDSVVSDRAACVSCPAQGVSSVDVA
row,SMILES,inhibition
1,COc1cccc(/C=N/Nc2ccc(S(=O)(=O)Nc3ccccc3C(=O)O)cc2[N+](=O)[O-])c1O,49.7% (active)
2,COc1ccc(Br)cc1/C=N/Nc1ccc(S(=O)(=O)Nc2ccccc2C(=O)O)cc1[N+](=O)[O-],27.4%
3,Cc1ccc(S(=O)(=O)/N=C2\C=C(NS(=O)(=O)c3ccc(C)cc3)C(=O)c3ccccc32)cc1,18.2%
4,Cc1oc2cc([N+](=O)[O-])c(O)c([N+](=O)[O-])c2c1C(=O)c1ccc(Br)cc1,49.9% (active)
5,O=C(NNc1c2ccccc2nc2ccccc12)c1cc2ccccc2cc1O,63.4% (active)
6,O=C(Oc1cccc(N2C(=O)C3C4c5ccccc5C(c5ccccc54)C3C2=O)c1)c1ccco1 (configuration not stated),31.9%
7,Cc1ccc(/C=N/NC(=O)C(NC(=O)c2ccccc2)c2n[nH]c(=O)c3ccccc23)cc1 (configuration not stated),27.9%
